Among all 580,000 compounds or so, about 6,100 (1.1%) were called active. Not shown: some 15% with an inconclusive outcome. Calls follow the shape of the dose curve; as a rule, active = well fitted inhibition curve with a large enough effect; inconclusive = small, poorly fitted or top-dose-only effect, or another doubt; inactive = no such curve, though single readings can be large or run the other way. Many of the other results were omitted from the sample, so actives are more common in it than they were.
Molecular target: Polyunsaturated fatty acid lipoxygenase ALOX12 (Homo sapiens) (UniProt P18054)
Experiment: Primary qHTS assay for inhibitors of human arachidonate 12S-lipoxygenase (ALOX12): Round 2
Conditions: purified 12hLO, xylenol orange hydroperoxide absorbance; series mostly up to 108 µM
Outline: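 Hydroperoxide product was detected by ferrous iron/xylenol orange as the 573 to 405 nm absorbance ratio. Arachidonic acid at 40 uM (final) was turned over for 30 min at room temperature by 150 nM human 12hLO, pH 7.0 Hepes buffer, after 15 min compound preincubation.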
Potency is read from the fitted curve at half-maximal effect.

Polyunsaturated fatty acid lipoxygenase ALOX12 (Homo sapiens), sequence (P18054 whole entry, looked up): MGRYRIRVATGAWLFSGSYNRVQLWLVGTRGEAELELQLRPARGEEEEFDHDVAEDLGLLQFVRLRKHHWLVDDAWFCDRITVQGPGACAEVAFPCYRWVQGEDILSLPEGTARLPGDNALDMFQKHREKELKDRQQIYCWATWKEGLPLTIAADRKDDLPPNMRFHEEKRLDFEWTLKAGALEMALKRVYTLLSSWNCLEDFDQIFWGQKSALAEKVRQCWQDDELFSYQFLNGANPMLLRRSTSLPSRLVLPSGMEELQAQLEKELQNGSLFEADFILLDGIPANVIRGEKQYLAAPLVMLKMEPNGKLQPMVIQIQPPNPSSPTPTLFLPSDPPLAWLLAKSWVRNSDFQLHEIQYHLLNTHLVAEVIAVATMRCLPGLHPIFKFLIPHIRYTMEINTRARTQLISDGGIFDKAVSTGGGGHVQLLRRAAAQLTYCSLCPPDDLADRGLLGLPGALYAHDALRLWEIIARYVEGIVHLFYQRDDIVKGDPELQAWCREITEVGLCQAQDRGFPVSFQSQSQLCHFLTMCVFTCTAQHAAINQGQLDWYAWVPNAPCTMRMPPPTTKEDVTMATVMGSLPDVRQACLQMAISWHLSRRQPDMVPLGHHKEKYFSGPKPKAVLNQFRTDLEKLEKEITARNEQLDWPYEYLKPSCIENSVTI

Potency, inactive:
N#CCCc1c(O)ccc2ccccc12
CC(C)NC(=O)c1cccc2c1CCCN2CC(=O)NCCc1ccccc1
Cc1nccn1-c1ccc(NC(=O)[C@H]2O[C@@H](n3ccc(=O)[nH]c3=O)[C@H](O)[C@@H]2O)cc1
COCCNC(=O)COc1cc(O)c2c(=O)cc(-c3ccccc3)oc2c1
O=[N+]([O-])/C=C/c1ccc2c(ccn2Cc2ccccc2)c1
CN(c1ccccc1)c1cc(=O)c2ccnc(NC3CCOCC3)c2o1
O=C1Cc2cc(-c3csc(Nc4ccc(F)cc4)n3)ccc2N1
CCC(=O)N1N=C(c2ccc(OC)cc2)CC1c1cn(-c2ccccc2)nc1-c1cccs1 (configuration not stated)
CC(C)NC(=O)NC(=O)Cn1cnc2c1c(=O)n(C)c(=O)n2C
CCC(C)C(NC(=O)NCc1ccc(C)cc1)C(=O)O (configuration not stated)
CCOc1cc2cc(C(=O)c3cc(C)ccc3O)cnc2cc1OCC
COCCN1C(=O)c2n[nH]c(-c3ccco3)c2C1c1ccc(O)cc1 (configuration not stated)
NC(=O)c1ccc(S(=O)(=O)N2CCN(C(=O)c3cc4c(s3)CCC4)CC2)cc1
COCCn1nc2n(c1=O)CCN(S(=O)(=O)c1ccc(Cl)s1)CC2
CCc1ccc(-c2nc(-c3nc(-c4cccs4)cs3)sc2C)cc1
C#C[C@]1(O)CC[C@H]2[C@@H]3CCC4=CC(=O)CC[C@@H]4[C@H]3CC[C@@]21CC
C=CCOc1ccc(NC(=O)c2ccncc2)cc1
CCNC(=O)[C@@H]1CCCN1[C@@H](C(=O)NC)c1ccccc1OC
O=C(c1ccc2c(c1)OCO2)N1CCC(n2c(=O)[nH]c3ccccc32)CC1
C/C(=N\NC(=O)NC1CCCCC1)c1ccc(OC(F)F)cc1OC(F)F
COc1ccc2c(C)c(CCC(=O)N3CCN(C)CC3)c(=O)oc2c1
N#C/C(=C/NC(=O)c1ccccc1)C(=O)N1CCOCC1
COC(=O)c1c(NC(=O)CCCOc2ccccc2)sc2c1CCC(C)C2 (configuration not stated)
COc1ccc(-c2noc(CNC(=O)COc3cccc(C)c3C)n2)cc1OC
Cc1ccc(C2CC(=O)C3=C(C2)OC(N)=C(C#N)C32C(=O)Nc3ccccc32)cc1 (configuration not stated)
O=C(NCCc1ccccc1)Oc1ccc(Cl)cc1
Cn1c(SCC(=O)N2CCc3ccccc32)nnc1-c1ccc(F)cc1
CSc1ccccc1C(=O)NC(C)c1ccccc1 (configuration not stated)
CCC(CO)Nc1nc2c(c(=O)n(C)c(=O)n2C)n1Cc1c(Cl)cccc1Cl (configuration not stated)
S=C(NCCC1=CCCCC1)Nc1ccccc1
O=C(c1cc2ccccc2oc1=O)N(Cc1ccccc1)c1cccc([N+](=O)[O-])c1
COc1ccc(-c2nc3ccncc3[nH]2)cc1
CCCCCn1nc(C(=O)Nc2ccccc2OCC)c2ccccc2c1=O
O=C(Nc1ccc2nc(SCC(=O)N3CCCc4ccccc43)sc2c1)c1ccc(F)cc1
COc1cccc(NC(=O)c2csnn2)c1
COC(=O)C1=C(C)NC(=O)C1(NC(=O)c1ccccc1F)C(F)(F)F (configuration not stated)
COc1ccc(OC)c(CNC(=O)c2cc3c(s2)-c2c(C)cccc2OC3)c1
Cc1csc2nc(COc3ccc(NC(=O)COc4ccccc4)cc3)cc(=O)n12
CCOC(=O)N1CCN(Cc2nc3c(c(=O)[nH]c(=O)n3C)n2Cc2ccc(F)cc2)CC1
CCN(c1ccc(-c2csc(-c3ccccc3)n2)cc1)S(C)(=O)=O
CCN(Cc1nc(-c2ccc(OC)c(OC)c2)no1)C(=O)Nc1cccc2ccccc12
CC(C)CN1CCOC(CNC(=O)N2CCN(S(=O)(=O)c3ccc(C#N)cc3)CC2)C1 (configuration not stated)
COc1ccc2c(C)c(CC(=O)NCCc3ccccc3)c(=O)oc2c1
CCCCc1c(C)nc2c(C)cccc2c1SCC(=O)O
COc1cccc(-c2cn3c(n2)NCCC3)c1
Cc1[nH]c2ccccc2c1C(=O)C(C)Sc1nnc(C2CC2)o1 (configuration not stated)
O=C(NCCNC(=O)C1CC1)c1c[nH]c2ccccc12
COc1ccc(C(=O)/C=C/c2cccc(OC(=O)C3CC3)c2)cc1
COc1ccccc1-c1nnc(SCC(N)=O)o1
Cc1oc(-c2nc(C#N)c(N3CCCCCC3)o2)cc1S(=O)(=O)N1CCCCC1
COCC1CN(Cc2cn(C)c3ccc(OC)cc23)CC12CCNCC2 (configuration not stated)
O=C(NC1C2CC3CC(C2)CC1C3)c1cccc(Br)c1 (configuration not stated)
CC1(c2ccccc2)N(Cc2ccc(O)cc2)C(=O)OC12CCN(Cc1ccc(C#N)cc1)CC2 (configuration not stated)
COc1ccccc1CNc1ncnc2ccc(-c3ccc4c(c3)OCO4)cc12
CCOCCCNCc1ccccc1Cl
O=C(Cc1ccc(Cl)cc1)NN=C1CCC(c2ccccc2)CC1 (configuration not stated)
CC(C)c1ccc(C(=O)N/N=C/CCc2ccccc2)cc1
Cc1cccc2c1NC(=O)C21CC(=O)Nc2c1cnn2C(C)(C)C (configuration not stated)
Cc1ccc(NC(=O)CCC(=O)c2ccc(Br)cc2)cc1
COc1ccc(CC/C(C)=N/O)cc1
COc1ccc(-c2ccc3nnc(CNC(=O)C(C)Oc4ccc(Cl)cc4)n3n2)cc1 (configuration not stated)
COc1ccc(CCNC(=O)CSc2nc(C)nc3c2oc2ccccc23)cc1OC
O=C(Cn1ccc2cc(Cl)ccc21)Nc1ccc2[nH]ccc2c1
Cc1nc2nc(NCc3cc(F)cc(F)c3)[nH]n2c(=O)c1C
COc1nc(NCc2ccc(Cl)cc2)nc(OC)n1
COc1cccc2cc(/C=C(/C#N)c3nc4ccccc4[nH]3)oc12
Nc1ccc(-c2cc(C(=O)O)c3cc(Cl)ccc3n2)cc1
Cc1c(Cl)cccc1NC(=S)NCCSc1ccc(Cl)cc1
CCN(CC)S(=O)(=O)c1ccc(Sc2nnc(C)s2)nc1
Cc1onc(-c2ccc(F)cc2F)c1C(=O)Nc1cccc(C(F)(F)F)c1
CN(Cc1cccs1)C(=O)C1CCC1
Cc1cccc(C(=O)Nc2cccc(-c3nn4c(C)nnc4s3)c2)c1
Cc1ccc(NC(=O)CN2C(=O)C(C)(C)c3cc(S(=O)(=O)N4CCCCC4)ccc32)cc1F
C/C=C/C=C/C(=O)NCc1cccs1
Cc1cccnc1CN(C(=O)c1cc(COc2ccccc2)[nH]n1)C(C)C
COC(=O)CNC(=O)c1cc2sccc2n1Cc1ccccc1
O=C(c1ccco1)N1CCN(Cc2cccc(C(F)(F)F)c2)CC1
CN1CCN(C(=O)CCCC(=O)O)CC1
COC(=O)CC(NC(=O)c1ccc2c(c1)OCCO2)c1ccc(F)cc1 (configuration not stated)
CC1(C)[C@H]2CC[C@@H](CNC(=O)c3ccccc3F)[C@@H]1C2
O=C(Cn1nc(C(=O)O)c2ccccc2c1=O)Nc1cc(F)ccc1F
Cc1ccc(-c2c3c(=O)n(C)c(=O)n(C)c3cn2-n2cnnc2)cc1

Potency, active:
C=CCOc1cccc(C2C(C(=O)c3ccc(C)o3)=C(O)C(=O)N2c2nnc(C)s2)c1 (configuration not stated) 39.8 µM
O=C(OCc1ccc(F)cc1)c1cnc2ccccc2n1 1.26 µM
COc1ccccc1NC(=O)c1cc2ccccc2cc1OCC(N)=O 35.5 µM
O=C1[C@@H]2C[C@@H](CN2Cc2ccc3ccccc3n2)Oc2ccccc2N1Cc1ccccc1 8.91 µM
COCc1[nH][nH]c(=O)c1C=Nc1ccc(F)cc1F 12.6 µM
CCc1ccc(-n2ccc3nc(N4CCc5ccccc5C4)ncc3c2=O)cc1 39.8 µM
COC(=O)c1sc(=S)n(-c2ccccc2)c1N 44.7 µM
O=C(c1cccnc1)N(c1cc2sc(=O)oc2c2ccccc12)S(=O)(=O)c1ccccc1 15.8 µM
CCN1CCC(O)(/C=C/c2ccc(C)cc2)C(C(=O)/C=C/c2ccc(C)cc2)C1 (configuration not stated) 50.1 µM
Cc1ccccc1N/C(SCc1ccc(Cl)cc1)=C(/C#N)C(N)=O 20 µM
CC[n+]1c(C)n(-c2ccccc2)c2ccc(NC(C)=O)cc21 39.8 µM
Cc1cc(C)c(NS(=O)(=O)c2ccc(S(=O)(=O)N3CCCC3)cc2)c(C(=O)O)c1 39.8 µM
CC(=O)C1=C(C)N(Cc2ccc(Cl)cc2)C(=S)NC1c1ccc(F)cc1 (configuration not stated) 44.7 µM
Cc1cc2nc(-c3ccco3)c(Cc3cccc(F)c3)n2c(C)c1Br 11.2 µM
O=C(Nc1nc(-c2ccco2)c(-c2ccco2)s1)c1ccco1 31.6 µM
COc1ccccc1-c1nc(N2CCN(C)CC2)c2ccccc2n1 28.2 µM
CCc1n[nH]c(=S)n1/N=C/c1c[nH]c2ccc(Br)cc12 15.8 µM
Oc1ccccc1C1=NN(c2ccccc2)C(c2ccccc2)C1 (configuration not stated) 15.8 µM
CC(C)c1ccc(C2/C(=C(\O)c3ccc4c(c3)OCCO4)C(=O)C(=O)N2c2nccs2)cc1 (configuration not stated) 0.794 µM
CCOc1cccc(/C=N/N2C(=O)CSC2=S)c1O 31.6 µM
CC(C)Oc1ccc(C(O)(CC[N+](C)(C)C)C2CCCCC2)cc1 (configuration not stated) 11.2 µM
COCCNC(=S)Nc1cc(S(=O)(=O)N2CCOCC2)ccc1N1CCCCC1 31.6 µM
CCOc1cc(-c2ccc(O)c(OC)c2)cc(=O)c2c(C)oc(C)c12 7.08 µM
CC(=O)C1=C(C)N(Cc2ccccc2)C(=S)NC1c1cccc(Br)c1 (configuration not stated) 44.7 µM
CCN1CCC2(CC1)N=C(c1ccc(F)cc1)C(=S)N2C(=O)c1ccc(C)cc1 50.1 µM
